The campaign covered roughly 69,000 compounds. About 420 (0.61%) showed an effect of 50% or more. This excerpt belongs to a sample that is enriched for strong results.

Consider 58 molecules from ChEMBL document CHEMBL3988442, “University of Dundee, Small-Polar-MMV Screening Library” (2021).

The target in the experiment is T1, Histidine--tRNA ligase (Leishmania infantum) (UniProt A4I591).
T1 sequence (whole entry): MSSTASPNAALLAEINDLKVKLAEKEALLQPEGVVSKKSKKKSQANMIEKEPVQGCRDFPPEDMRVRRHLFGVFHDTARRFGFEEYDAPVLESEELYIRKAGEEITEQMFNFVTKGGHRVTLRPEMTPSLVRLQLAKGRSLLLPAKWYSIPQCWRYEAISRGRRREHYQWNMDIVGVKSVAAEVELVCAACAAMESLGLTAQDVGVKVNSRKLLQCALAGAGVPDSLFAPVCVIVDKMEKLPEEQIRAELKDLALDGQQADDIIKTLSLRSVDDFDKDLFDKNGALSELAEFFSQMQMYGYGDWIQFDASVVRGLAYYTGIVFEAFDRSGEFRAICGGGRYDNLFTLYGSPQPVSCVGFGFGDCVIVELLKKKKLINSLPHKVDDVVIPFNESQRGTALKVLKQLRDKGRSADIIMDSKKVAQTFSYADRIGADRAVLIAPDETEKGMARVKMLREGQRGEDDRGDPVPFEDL
Description: Leishmania infantum Histidine tRNA synthetase (LdHisRS). Format: functional. Also on record: scale not given: in the data most compounds retested in dose-response had high values. The following applies: 30 µM.
Take `O=C(NCC1CCCO1)c1nc2c(s1)CCCN2Cc1ccccc1` (stereo not drawn): the Percent Effect was found to be 45.8%.

For the molecule `Cc1oc(C)c(C(=O)N2CCN(Cc3cscn3)CC2)c1C`, the Percent Effect amounted to 13.3%.

Turning to `CC(O)CNC(=O)NCc1ccc(N2CCNC(=O)C2)cc1` (stereo not drawn), the Percent Effect stood at 49.3%.

As to `O=C(NCc1ccco1)[C@H]1C[C@@H]2CCN(c3cccc(F)c3)C[C@H]2O1`, the Percent Effect was found to be 25%.

For `c1cnnc(N2CCCC(NCc3nc(-c4cccs4)no3)C2)c1` (stereo not drawn), the Percent Effect was determined as 24.7%.

As for `O=C1NCCN1C1CCCN(Cc2coc(-c3cccs3)n2)C1` (stereo not drawn), the Percent Effect turned out to be 13.4%.

For `Cc1ccnc(N2CCN(C[C@]3(O)CCCN4CCCC[C@@H]43)CC2)c1`, the Percent Effect stood at 2.86%.

Take `CCN1C[C@@H]2CN(C(=O)c3ccsc3)C[C@@H]2C1=O`: the Percent Effect amounted to -28.6%.

For the molecule `Cc1cnccc1NCCNC1CCSCC1`, the Percent Effect is 17.1%.

`O=C([C@H]1C[C@H]2OCC[C@H]2N(CCc2ccccc2)C1)N1CCCCO1`: the Percent Effect stood at 9.02%.

`Cc1ncsc1CN1C[C@@H]2COC[C@]2(C(=O)NC2CC(F)(F)C2)C1`: the Percent Effect is 20%.

For the molecule `N#Cc1ccc(N2CCC3(CC2)CC(OCc2cccnc2)CO3)cc1` (stereo not drawn), the Percent Effect stood at 33.3%.

For `COCCN1CCCc2sc(C(=O)NCC3CCCO3)nc21` (stereo not drawn), the Percent Effect is 52.8%.

`O=C(C1CCC1)N1C[C@@H]2CN(Cc3ccncc3)C(=O)[C@@H]2C1`: the Percent Effect was 15.8%.

Regarding `O=C(c1cnccn1)N1C[C@@H]2CC[C@H](C1)N(C(=O)Cc1ccsc1)C2`, the Percent Effect came to 12.3%.

`NC(=O)c1cnc2n1CCN(C(=O)c1ccc(Cn3cccc3)cc1)C2`: the Percent Effect turned out to be 63.2%.

`Cc1nnc(N2C[C@H](C(=O)NCC3CC3)[C@@H]3CCO[C@@H]3C2)s1`: the Percent Effect is 2.91%.

Take `COCCn1cc(NC(=O)NC(C)CCc2ccccc2)ccc1=O` (stereo not drawn): the Percent Effect is 98.3%.

Turning to `CC(C)(C)c1cc(CN2C[C@H]3CC[C@@H]2CN(Cc2cscn2)C3)n[nH]1`, the Percent Effect came out at 11.5%.

In the case of `Cc1noc([C@]23COC[C@H]2CN(C(=O)Cc2ccsc2)C3)n1`, the Percent Effect is 9.91%.

Take `O=C(c1cocn1)N1CC[C@H]2OCC[C@@]2(COc2ncccc2F)C1`: the Percent Effect was found to be 22.4%.

On to `CCCc1nc(CNC2(c3nccs3)CCCC2)cs1`, for which the Percent Effect amounted to 15.1%.

In the case of `CN1C(=O)[C@H]2CC[C@@H]1CN(c1ncnc3ccsc13)C2`, the Percent Effect stood at 19.8%.

On to `Cc1ccc(C(=O)N2C[C@@H]3COC[C@]3(COc3cccnc3)C2)cn1`, for which the Percent Effect is 7.52%.

`O=C(C1CCC1)N1CCN(Cc2ccc(F)cc2)[C@H]2CS(=O)(=O)C[C@H]21`: the Percent Effect was 17.8%.

In the case of `Cc1nc([C@H]2C[C@H]3CN(C(=O)c4ccoc4C)CC[C@@H]3O2)no1`, the Percent Effect amounted to 15.1%.

As to `O=C(CCNCc1cccc(O)c1)N1CCc2sccc2C1`, the Percent Effect was 85%.

As for `CN(Cc1cccs1)C(=O)c1ccc(=O)n(C)c1`, the Percent Effect turned out to be 11.3%.

On to `Cc1noc(C(C)Nc2ccc3oc(=O)[nH]c3c2)n1` (stereo not drawn), for which the Percent Effect amounted to 16.4%.

For `NC(=O)C1=NC2=NS(=O)(=O)c3ccccc3N2N1Cc1ccc(Br)cc1`, the Percent Effect was determined as 59.7%.

Consider `Cn1cccc(NC(=O)NCc2cccc(CO)c2)c1=O`, for which the Percent Effect amounted to 55%.

Consider `NC(=O)c1cnc2n1CCN(C(=O)c1cccc(Cn3cccn3)c1)C2`, for which the Percent Effect was 12.6%.

Take `CCCS(=O)(=O)N1C[C@@H](Oc2ncccc2F)[C@H]2OCCC[C@H]21`: the Percent Effect was 8.22%.

Turning to `CN(C)C(=O)NC[C@H]1OC[C@@H]2CCN(Cc3ccoc3)C[C@@H]21`, the Percent Effect was determined as -1.89%.

Turning to `CS(=O)(=O)N1CCC2(CC1)CN(CCn1cccn1)C(=O)CO2`, the Percent Effect is 65.8%.

In the case of `c1cnn(CCCO[C@@H]2CN(C3CCOCC3)[C@@H]3CCCO[C@@H]32)c1`, the Percent Effect is 15.3%.

Take `COc1ccc(C2CC(=O)NCc3nc(N(C)C)sc32)c(O)c1` (stereo not drawn): the Percent Effect is 10.8%.

Consider `O=C1CC(c2ccc(C(=O)O)cc2)c2ncn(-c3cccc(Cl)c3)c2N1` (stereo not drawn), for which the Percent Effect was found to be 51.7%.

With `COc1ccc(C2CC(=O)Nc3nc(N4CCOCC4)sc32)cc1` (stereo not drawn), the Percent Effect stood at 105%.

Regarding `CN(C)CCCN(C)c1nccc(N2CCN[C@H]3CS(=O)(=O)C[C@H]32)n1`, the Percent Effect was determined as 12.9%.

With `COc1ccc(OC)c(C2CC(=O)Nc3nc(N4CCOCC4)sc32)c1` (stereo not drawn), the Percent Effect turned out to be 102%.

Consider `Cn1cc(NS(=O)(=O)c2ccc3c(c2)CCCC3)ccc1=O`, for which the Percent Effect was 41.8%.

In the case of `Cc1ccc(N2CCc3sc(C(=O)NCCN4CCCC4)cc32)nn1`, the Percent Effect was determined as 8.33%.

For `NC(=O)NC(=O)CN1CCN(CC2CC2)c2ccccc21`, the Percent Effect amounted to 31.2%.

For the molecule `O=C(C1CCC1)N1CCN(Cc2ccccc2F)[C@H]2CS(=O)(=O)C[C@H]21`, the Percent Effect is 23.3%.

Turning to `COCC(O)CNc1cncc(Br)c1` (stereo not drawn), the Percent Effect stood at 60.3%.

`Cc1cnc(N2CC[C@@H]3O[C@@H](COCc4ccccn4)CC[C@@H]32)nc1`: the Percent Effect stood at 13%.

Regarding `CCN(CC)Cc1cn2c(n1)CN(C(=O)c1cnccn1)CC2`, the Percent Effect worked out at 9.02%.

As to `COc1cc(N2C[C@@H]3COC[C@]3(COCc3ccccn3)C2)ncn1`, the Percent Effect is 13.8%.

With `O=C(CCO)N1CCC2(CCc3ccc(-c4ccoc4)cc32)CC1`, the Percent Effect is 22.4%.

On to `O=C(c1ccco1)N1C[C@H]2CCCN(Cc3ccoc3)[C@H]2C1`, for which the Percent Effect turned out to be 16.4%.

Take `CN(C)CCN1CCO[C@H]2CCN(C(=O)c3cccs3)CC[C@@H]21`: the Percent Effect turned out to be 15.4%.

For the molecule `CC(=O)Nc1ccc(CN(C)Cc2snnc2C)cc1`, the Percent Effect amounted to 16.3%.

With `Cn1cc(CN2CC[C@@H]3[C@H]2CCC(=O)N3c2ccccc2)cn1`, the Percent Effect came out at 5.56%.

In the case of `NC(=O)c1ccc(N2CCCCC2)c(NC(=O)c2cc(Br)ccc2F)c1`, the Percent Effect came to 36.8%.

With `CCCN(CCC)C(=O)c1cnn(C)c1C`, the Percent Effect stood at -4%.

In the case of `COc1ccc(NC(=O)Cn2nc(C)c(C(C)=O)c2C)cc1`, the Percent Effect stood at 52.2%.

For `Cn1cc(NC(=O)c2cc[nH]n2)cc(Cl)c1=O`, the Percent Effect turned out to be 10.3%.
